The values that follow come from PMC9928087, “Plasmids manipulate bacterial behaviour through translational regulatory crosstalk”.

Experiment [1] addresses T1, RsmQ (Pseudomonas fluorescens SBW25 plasmid …, UniProt UPI00015066B5 1-62).
T1 sequence: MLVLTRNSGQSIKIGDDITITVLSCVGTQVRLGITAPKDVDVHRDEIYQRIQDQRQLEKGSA
The experiment is described as follows: SPR (ReDCaT); HBS-EP+ (10 mM HEPES, 150 mM NaCl, 3 mM EDTA, 0.05% v/v Tween 20, pH 7.4), 20 C, Biacore 8K, ReDCaT SA chip; high values mean tight binding. The note with it: protein: recombinant, tags: C-terminal TEV site + 6xHis, chain copies: 2. (In general: In SPR one partner is held on a chip, and binding of the other changes the refractive index at the surface.)

For experiment [2], the target named is T1, RsmQ. The experiment can be described thus: SPR (ReDCaT); 100 nM protein; HBS-EP+ (10 mM HEPES, 150 mM NaCl, 3 mM EDTA, 0.05% v/v Tween 20, pH 7.4), 20 C, Biacore 8K, ReDCaT SA chip; high values mean tight binding. The following applies: protein: recombinant, tags: C-terminal TEV site + 6xHis, chain copies: 2.
A further experiment concerns the target T2, RsmQ H43A (Pseudomonas fluorescens SBW25 plasmid …, UniProt UPI00015066B5 1-62, H43A).
T2 sequence: T1 sequence with H43A
The description is as above. The following applies: protein: recombinant; tags: C-terminal TEV site + 6xHis; chain copies: 2; structured_DNA.

In a further experiment the target is T3, RsmQ R44A (Pseudomonas fluorescens SBW25 plasmid …, UniProt UPI00015066B5 1-62, R44A).
T3 sequence: T1 sequence with R44A
The description is as above. The following applies: protein: recombinant; tags: C-terminal TEV site + 6xHis; chain copies: 2; structured_DNA.

For the next experiment, the target named is T4, RsmE (Pseudomonas fluorescens SBW25, UniProt A0ACA7PAD1 1-74).
T4 sequence: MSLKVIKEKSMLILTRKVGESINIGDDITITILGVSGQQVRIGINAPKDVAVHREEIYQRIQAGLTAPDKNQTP
Described as above. The following applies: protein: recombinant; tags: His tag (pET28a NdeI/XhoI); chain copies: 2; structured_DNA.

For experiment [3], the target named is T1, RsmQ. The experiment is described as follows: SPR (ReDCaT); 100 nM protein, run beside RsmE; HBS-EP+ (10 mM HEPES, 150 mM NaCl, 3 mM EDTA, 0.05% v/v Tween 20, pH 7.4), 20 C, Biacore 8K, ReDCaT SA chip; high values mean tight binding. The following applies: protein: recombinant; tags: C-terminal TEV site + 6xHis; chain copies: 2; structured_DNA.

Changes are numbered by the printed parent chain.

As for GGAATACAGGGACTAGGGAAAAAAT, the binding signal with RsmQ [1] (ssDNA) came out at 3.83 ± 1.08 %Rmax. On the same count and under the same terms, for CCATCAAGGAACGATGGTTCGAAGG the value was 11.7 ± 0.382 %Rmax. On the same count and under the same terms, the result for TTCATCAGGATGATGAAAAGGAATAC reads 80.5 ± 1.97 %Rmax. Consider CCGCGCACGGAAGCGCAAAC, for which the binding signal is 68.3 ± 0.752 %Rmax with RsmQ [2] (structured_DNA); 50.72 ± 0.382 %Rmax with RsmQ H43A; 41.38 ± 0.372 %Rmax in the experiment with RsmQ R44A; -4.31 ± 0.212 %Rmax with RsmE; 49.1 ± 0.724 %Rmax with RsmQ [3].

Take GCCCTGTGTCCACGGATTGGCACAA: the binding signal in the experiment with RsmQ [1] (structured_DNA) came out at 82.5 ± 1.12 %Rmax. As to CCGCGCCCGGAAGCGCAAAC, the binding signal in the experiment with RsmQ [2] (structured_DNA) was determined as 7.21 ± 0.838 %Rmax. Regarding CTGCCAGGATGGCGGAGTGAAATGG, the binding signal in the experiment with RsmQ [1] (ssDNA) was 16.2 ± 1.37 %Rmax.

AATGTCGCAGGATGCGATTCATCAG: the binding signal with RsmQ [1] (ssDNA) came out at 62.7 ± 2.27 %Rmax. On to CAGGAAAGGACAGAGCACGGA, for which, in the experiment with RsmQ [2] (ssDNA), the binding signal was 10.1 ± 0.715 %Rmax. In the case of CCGCGCAGGAAGCGCAAAC, the binding signal was found to be 94.4 ± 1.28 %Rmax with RsmQ [2] (structured_DNA), 43.9 ± 0.798 %Rmax with RsmQ H43A, 22.1 ± 0.676 %Rmax with RsmQ R44A and 98.6 ± 6.21 %Rmax with RsmQ [3]. For the sequence CCGCGCTCGGAAGCGCAAAC, the binding signal in the experiment with RsmQ [2] (structured_DNA) worked out at 4.59 ± 0.514 %Rmax. For the sequence CAGGAACGGACAGAGC, the binding signal with RsmQ [2] (ssDNA) was 6.27 ± 1.5 %Rmax. Same read-out and setting: the result for CAAGGAGACAGAGCAACAGGA reads 3.14 ± 0.795 %Rmax. On to CCGCGCACTGAAGCGCAAAC, for which the binding signal with RsmQ [2] (structured_DNA) amounted to 1.69 ± 0.298 %Rmax.

Regarding CCGCGCAGGGAAGCGCAAAC, the figures for the binding signal with RsmQ [2] (structured_DNA), in the experiment with RsmE and with RsmQ [3] were 106.2 ± 0.739 %Rmax, 47.5 ± 0.0552 %Rmax and 90.1 ± 4.07 %Rmax, respectively. For CCGCGCACGGAAGCGCAACGGAAC, the binding signal in the experiment with RsmQ [2] (structured_DNA) is 70 ± 0.746 %Rmax; with RsmQ H43A, 51.14 ± 0.26 %Rmax; with RsmQ R44A, 38.8 ± 0.461 %Rmax. The corresponding values for CCGCGCCGGAAGCGCAGGAAC are 28.8 ± 0.617 %Rmax, 12.8 ± 0.157 %Rmax and 3.8 ± 0.253 %Rmax.

On to CCGCGCATGGAAGCGCAAAC, for which the values for the binding signal with RsmQ [2] (structured_DNA), with RsmE and in the experiment with RsmQ [3] were 113.5 ± 0.537 %Rmax, 30.1 ± 0.204 %Rmax and 107 ± 6.88 %Rmax, respectively. Take ATGGACGTCGCGCAGGAAGCGCAAA: the binding signal with RsmQ [1] (structured_DNA) was 83.5 ± 1.31 %Rmax.

As to CCGCGCACGAAGCGCAAAC, the binding signal with RsmQ [2] (structured_DNA) was determined as 24.9 ± 0.641 %Rmax. As to CAGGACAGGACAGAGC, the binding signal in the experiment with RsmQ [2] (ssDNA) was 4.87 ± 0.902 %Rmax. Regarding GCAACAACACGGACACGTAGGATT, the binding signal with RsmQ [1] (ssDNA) worked out at 3.78 ± 1.57 %Rmax.
